AmpC detergent: qHTS Inhibitors of AmpC Beta-Lactamase (assay with detergent) | P00811 | AmpC hydrolysis of nitrocefin, absorbance 480 nm, 0.01% Triton | Potency, µM (series often up to 114 µM), for the others: at the top dose activity change, negative = inhibition, hits mostly inhibitors | 370,000 tested, 0.041% active | AID 485294, 2010;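 note: potency is the fitted concentration of half-maximal effect; 0% = no-compound wells and -100% = no-enzyme wells; nearly all actives have a fitted effect of over 25% in size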
Target sequence (P00811 whole entry, looked up): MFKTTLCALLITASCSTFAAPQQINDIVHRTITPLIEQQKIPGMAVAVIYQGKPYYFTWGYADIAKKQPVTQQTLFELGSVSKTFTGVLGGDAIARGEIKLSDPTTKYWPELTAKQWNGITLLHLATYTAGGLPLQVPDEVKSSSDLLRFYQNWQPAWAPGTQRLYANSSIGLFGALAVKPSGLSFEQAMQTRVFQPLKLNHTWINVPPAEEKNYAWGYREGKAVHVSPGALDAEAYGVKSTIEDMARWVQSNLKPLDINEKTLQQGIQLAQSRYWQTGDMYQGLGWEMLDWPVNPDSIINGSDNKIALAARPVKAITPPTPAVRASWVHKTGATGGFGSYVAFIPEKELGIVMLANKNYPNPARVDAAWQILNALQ
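AmpC (5.3 nM in the dispensed reagent) in 20 mM phosphate pH 7.0 with 0.01% (detergent screen) or 0.0001% Triton X-100 was preincubated with compounds for 15 min at room temperature. Nitrocefin was then added from an 800 uM solution, and hydrolysis was followed at 480 nm.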
SARS PLP yeast: qHTS of Yeast-based Assay for SARS-CoV PLP. S. cerevisiae expressing SARS-CoV PLpro, growth rescue. AID 485353, 2010. 330,000 tested, 0.19% active. Potency, µM (titrated, usually from 32.9 µM), inactives show top-dose activity, positive = growth rescue, usual class: activators; calls by dose curve; note: potency is the fitted concentration of half-maximal effect; 0% is about no effect; nearly all actives have a fitted effect of over 55% in size
AMA1 RON2 block: qHTS for Inhibitors of AMA1-RON; Towards Development of Antimalarial Drug Lead: Primary Screen. 360,000 tested, 0.2% active. Plasmodium falciparum AMA1 (3D7) - RON2 peptide interaction. AlphaScreen AMA1-biotinylated RON2 peptide binding. Potency, µM (doses to about 58.2 µM), for the others: top-dose activity change, negative = inhibition, usual class: inhibitors. AID 720542, 2013;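 note: potency is the fitted concentration of half-maximal effect; 0% = vehicle wells and -100% = peptide control; nearly all actives have a fitted effect of over 45% in size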
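AMA1 (3D7) with his tag at 25 nM final met compounds first, then biotinylated RON2 peptide at 25 nM; detection used donor plus acceptor beads, 10 µg/mL apiece, read by AlphaScreen after 30 min at room temperature.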
AmpC inh no detg: qHTS Inhibitors of AmpC Beta-Lactamase (assay without detergent) | P00811 | AmpC nitrocefin hydrolysis, absorbance 480 nm, 0.0001% Triton | Potency, µM (top dose mostly 57.1 µM), inactives show at the highest dose activity change, negative = inhibition, hits mostly inhibitors | 330,000 tested, 0.52% active;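 note: potency is the fitted concentration of half-maximal effect; plate controls were no compound for no effect and no enzyme for full effect; nearly all actives have a fitted effect of over 20% in size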
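20 mM phosphate pH 7.0 + 0.01% (detergent screen) or 0.0001% Triton X-100; 5.3 nM AmpC reagent; cpd preinc 15 min RT; nitrocefin (800 uM stock) to start; A480 q20 s × 4 min; Activity was normalised to no-enzyme and no-compound control wells.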
CHX counter: Cycloheximide Counterscreen for Small Molecule Inhibitors of Shiga Toxin; max response, %; cell reporter, cycloheximide protein synthesis inhibition counterscreen; AID 2314, 2010; 300,000 tested, 12% active; in the data active = max response mostly above about 13%, no sharp cut-off; inactive = mostly below about 14%; note: read at 38.3 µM for the half of the compounds with a filed dose; 0% is about no effect
Shiga inhibitor: A qHTS for Small Molecule Inhibitors of Shiga Toxin; Vero cells, Shiga toxin protein synthesis inhibition reporter; inhibition, % at 38.7 µM; 290,000 tested, 9.2% active; in the data active = inhibition mostly above about 28%, no sharp cut-off; inactive = mostly below about 43%; note: 0% is about no effect
* marks the source's active call; other numbers are inactive results; ? = inconclusive; . = no result shown; [ ] = remark or other dose. The sample as a whole holds a higher share of hits than the screen did. Unless noted, calls come from the whole dose curve; as a rule, active = well fitted curve in the direction sought with a large enough effect; inconclusive = small, poorly fitted or top-dose-only effect, or another doubt; inactive = no such curve, though single readings can be large; an effect the other way counts as inactive or inconclusive.

SMILES	AmpC detergent	SARS PLP yeast	AMA1 RON2 block	AmpC inh no detg	CHX counter	Shiga inhibitor
Cc1c(C(C)C)c(=O)n(-c2ccc(S(=O)(=O)NCc3ccccc3)cc2)n1C	?	-2%	-16%	-3%	8	-7
Fc1ccc(-c2nc3ccncc3[nH]2)cc1	1%	-19%	25%	-22%	23*	28
CCOC(=O)c1c(C)n(-c2ccccc2)c2ccc(O)c(CN(C)C)c12	-5%	-3%	-26%	5%	-6	-25
CC(Sc1nncs1)C(=O)Nc1ccc2c(c1)OCO2 (centres undefined)	-9%	-2%	-9%	-16%	11*	16
COc1cc(C2CC(=O)C=C(O)C2)cc(OC)c1OC (centres undefined)	?	-3%	-8%	18%	-1	1
COc1ccc2nc(NC3=NCCC3)sc2c1	-4%	-3%	-13%	-12%	53*	153*
COc1cc(NC(=O)C/C(C)=N/NC(=O)C(OC)c2ccccc2)c(OC)cc1Cl (centres undefined)	?	-1%	12%[11.6 µM]	88%	-4	16
Cc1ccc(C)c(Nc2nc3ccccc3[nH]2)c1	.	.	9%	.	.	.
CC(C)CC(NC(=O)C1CCC(C)CC1)C(=O)Nc1ccc2c(c1)OCCO2 (centres undefined)	?	-7%	2%	8%	44*	122*
Cc1cccc(NC(=O)CN2C(=O)N/C(=C\c3ccc(-c4cccc(C(=O)O)c4)o3)C2=O)c1	7%	1%	-3%	-39%	54*	174*
Cc1ccc(NC(=S)N/N=C/c2c(C)[nH]c3ccccc23)cc1	16%	-2%	28%	-44%	23*	80*
CCn1c2ccccc2c2cc(CN3CCN(Cc4ccc(Br)cc4)CC3)ccc21	-1%	.	.	.	.	.
Clc1ccc(-c2[nH]ncc2N=Nc2ccccc2)cc1	-12%	-8%	-20%	-23%	-2	18
Cc1ccc(C)n1-c1ccc(-c2ccn[nH]2)cc1	-13%	-5%	2%	100%	36*	71*
CC(C)(c1ccccc1)c1ccc(OCCn2cnc3ccccc3c2=O)cc1	?	-4%	0%	8%	-3	8
O=C(Nc1cccnc1Cl)c1cc(-c2cccc(O)c2)on1	-10%	-2%	-12%	-33%	16*	70*
Cc1ccc(Nc2nc(CSc3nnc(-c4ccccc4C)n3C)cs2)cc1	-11%	-31%	-2%	-12%	45*	80*
CN(CCC#N)C(=O)CSc1ncnc2sc(-c3ccccc3)cc12	?	1%	4%	165%	31*	62*
COc1ccccc1/C=C1\SC(=S)N(CCC(=O)NCCc2ccc(O)cc2)C1=O	-8%	-3%	-8%	-34%	21*	10
Cc1nc(CS(=O)(=O)c2ccccc2)cc(Sc2ccc(Cl)cc2)n1	0%	0%	-2%	4µM*	27*	55*
O=Cc1ccccc1OCCOc1ccc([N+](=O)[O-])cc1	3%	-9%	-3%	-33%	26*	43
O=C(CSc1ccccn1)Nc1ccc(Cl)cn1	10%	-1%	0%	-7%	23*	44
Cc1nn(-c2ccccc2)c(Cl)c1/C=C(/CC(=O)O)c1nc2ccccc2s1	.	.	-4%	.	.	.
CCN1C(=O)[C@@H]2[C@H](C1=O)[C@@H]1C(=O)Nc3ccccc3C(=O)N1[C@@H]2c1cccc(OC)c1	?	-2%	-3%	-25%	.	.
Cc1ccc(C)c(NC(=O)CCC(=O)NNC(=S)Nc2ccccc2)c1	-8%	1%	26%	-17%	-10	-3
SMILES	AmpC detergent	SARS PLP yeast	AMA1 RON2 block	AmpC inh no detg	CHX counter	Shiga inhibitor
O=C(OCC(=O)N1CCN(c2ccccc2)CC1)c1ccco1	-7%	-5%	0%	-19%	10	33
COc1ccc(C(=O)NCc2ccc3c(c2)CCN3C(=O)c2ccc(F)cc2)cc1	9%	.	.	.	.	.
COc1ccc(CC(=O)O/N=C(\N)Cc2cccc3ccccc23)cc1	?	-55%	21%	-27%	5	-9
CC(=O)N1CCN(S(=O)(=O)c2cccc(C(=O)Nc3ccc(C)cn3)c2)CC1	?	-3%	14%	-10%	45*	77*
C/C=C/c1ccccc1OCc1ccc(C(=O)O)o1	-11%	-1%	-1%	-2%	-1	-1
COc1ccc(-c2cnnc(N/N=C/c3ccc(O)cc3)n2)cc1	-9%	0%	19%	-13%	30	31
Nc1c(C(=O)c2ccccc2)sc2nsc(SCCN3CCOCC3)c12	-5%	-1%	14%	131%	23*	29*
COc1ccc(N(C(=O)c2cccnc2)S(=O)(=O)c2ccccc2)cc1	5%	1%	8%	6%	-2	-14
CCOC(=O)c1c(C)[nH]c(C(=O)NNC(=O)c2ccccc2)c1C	-1%	3%	22%	-26%	31*	89*
NC1=NC(c2ccccc2)N=C(Nc2ccccc2)N1 (centres undefined)	-5%	-1%	.	-26%	14*	20
COc1ccccc1-c1ccc(SCc2ccc(C)cc2)nn1	?	-1%	-2%	-13%	32*	76*
COc1ccc(C2=NN(C(=O)COc3ncnc4ccccc34)C(c3ccco3)C2)cc1 (centres undefined)	-1%	-1%	-13%	19%	-4	-10
O=C(N/N=C/c1cccc([N+](=O)[O-])c1)c1nc2ccccc2c(=O)[nH]1	6%	0%	40%	-19%	19*	33
OC1(c2ccc3ccccc3c2)CCN(Cc2ccccc2)C1 (centres undefined)	-9%	3%	-6%	22%	33	28
O=C(Nc1ccc(CSc2ccccc2)cc1)c1ccco1	-10%	-8%	-7%	-36%	46*	96*
CCCCN(C)C(=O)c1cc2cc3cc(OC)ccc3nc2o1	?	-6%	0%	61%	42*	63*
O=C(Cn1c(=O)n2ncnc2c2c3c(sc21)CCCC3)c1ccccc1	-2%	-1%	-6%	-10%	15	45
O=C(N/N=C/c1ccc(Cl)cc1)c1ccc2c(c1)OCO2	-6%	-1%	0%	-22%	51*	90*
CC(=O)Nc1sc2c(c1C#N)CCCCC2	-8%	-4%	14%	-2%	18*	21
COCC(=O)N/N=C/c1c(C)[nH]n(-c2ccccc2)c1=O	1%	5%	50%	-18%	-4	-3
